Measurements as given in PubChem BioAssay (NCATS).
Results filed as inconclusive are left out. A number with no mark means an inactive call. Active and inactive are the calls of the source. Calls follow the shape of the dose curve; as a rule, active = well fitted inhibition curve with a large enough effect; inconclusive = small, poorly fitted or top-dose-only effect; inactive = no such curve, though single readings can be large or run the other way.

Experiment: BET inhibitor-based combinations targeting novel dependencies in MECOM-rearranged (r) AML: MV-4-11 cell line (AID 2202233); also: nearly all actives have a fitted effect of over 45% in size
Details: MV-4-11 AML viability, CellTiter-Glo luminescence, 48 h; series mostly up to 46 µM; viability, % of control: at the top concentration
Excerpt: Ecotropic viral insertion site 1 (EVI1) is located on chromosome 3q26.2 as part of the MECOM (MDS and EVI1 complex) locus. Under normal hematopoiesis, EVI1 is a regulator of hematopoietic stem cell maintenance and self-renewal and EVI1 levels decrease as the cells differentiate. In approximately 5-10% of de novo acute myeloid leukemia (AML) EVI1 is aberrantly expressed, including Chromosomal inv(3)(q21;q26.2) or t(3;3)(q21;q26.2) alterations (MECOM-r) that account for about 50% of AML with EVI1 overexpression 31. AMLs with high levels of EVI1 have a poor prognosis and an overall survival time averaging between 10-14 months. EVI1 overexpression confers resistance in leukemia cells, highlighting the need to develop new targeted therapies for EVI1 overexpressing AMLs. Here, we performed an unbiased chemical drug screening by evaluating the single agent activity of a collection of 2,480 oncology-focused, approved and investigational drugs (NCATS Mechanism Interrogation Plates, MIPE v5.0) against a panel of seven AML cell lines. These included four MECOM-r cell-lines (AML-191, AML-194, UCSD-AML1 and HNT-34) and three non-MECOM-r AMLs (MV4-11, OCI-AML3 and SET-2). Exploiting the mechanistic redundancy built in the library, we identified target-level sensitivities in MECOM-r AML cells and relative activity as compared to other AML subtypes.
A collection of 2480 mechanistically annotated dugs (MIPE v5.0) was used to screen four 3q26.2 rearranged AML cell lines and three non-3q26.2 rearranged AML cell lines. This library purposely exploits redundancy by including multiple inhibitors of key onco-targets, while simultaneously encompassing mechanistic diversity, targeting more than 800 distinct mechanisms of action. Briefly, cells were seeded in 5 uL of growth media using a Multidrop Combi dispenser into 1536 well white polystyrene tissue culture treated plates (Corning) at a density of 500cells/well. For each cell-line, for each of the 2480 drugs in MIPE v5.0 library, an 11-point dose curve was generated via a 1536 pin-tool. Plates were incubated for 48 hr at standard incubator conditions, covered by a stainless steel gasketed lid to prevent evaporation. Cell viability was determined by luminescence based, Cell Titer Glo assay (Promega). In detail, 3 uL of Cell Titer Glo were added to each well and plates were incubated at room temperature for 15 min with a stainless-steel lid in place. Luminescence readings were taken using a Viewlux (PerkinElmer) with a 2 s exposure time per plate. Compound dose-response curves were normalized to DMSO and empty well controls on each plate. Quantitative drug activity data from dose-response curves was determined utilizing area Under the Curve (AUC) and Z-transformed AUC (Z-AUC, a mean-centering transformation applied to each individual cell-line screened).
Potency is read from the fitted curve at half-maximal effect.

Structure (SMILES)	viability, % of control	Potency	outcome
CCN1C[C@]2(OC(=O)c3ccccc3NC(C)=O)CC[C@H](OC)[C@@]34[C@H]5CC6[C@@H](OC)C[C@](O)(C(C[C@@H]23)[C@@H]14)[C@@]5(O)[C@@H]6OC	117%	–	–
CC1=C(O)C(=O)C=C2C1=CC=C1[C@@]2(C)CC[C@@]2(C)[C@@H]3C[C@](C)(C(=O)O)CC[C@]3(C)CC[C@]12C	–	0.662 µM (active)	–
NCC1(CC(=O)O)CCCCC1	–	–	inactive
O=C(Oc1ccc([N+](=O)[O-])cc1)N1CCC(C(O)(c2ccc3c(c2)OCO3)c2ccc3c(c2)OCO3)CC1	85.4%	–	–
C[C@@H]1CC[C@@]2(OC1)O[C@H]1C[C@H]3[C@@H]4CC=C5C[C@@H](O[C@@H]6O[C@H](CO)[C@@H](O[C@@H]7O[C@@H](C)[C@H](O)[C@@H](O)[C@H]7O)[C@H](O)[C@H]6O[C@@H]6O[C@@H](C)[C@H](O)[C@@H](O)[C@H]6O)CC[C@]5(C)[C@H]4CC[C@]3(C)[C@H]1[C@@H]2C	–	5.9 µM (active)	–
O=C(CBr)N1CC([N+](=O)[O-])([N+](=O)[O-])C1	–	34 µM (active)	–
CC1(C)CC[C@]2(NC(=O)C(C)(F)F)CC[C@]3(C)[C@H](C(=O)C=C4[C@@]5(C)C=C(C#N)C(=O)C(C)(C)[C@@H]5CC[C@]43C)[C@@H]2C1	–	1.18 µM (active)	–
CSCC[C@@H](NC(=O)[C@@H](Cc1ccccc1)NC(=O)CNC(=O)CNC(=O)[C@@H](N)Cc1ccc(O)cc1)C(=O)O	124%	–	–
CCOc1ccccc1-n1c(C(C)N2CCN(C(=O)COc3ccc(Cl)cc3)CC2)nc2ccccc2c1=O (stereo not given)	–	3.32 µM (active)	–
CN1C(=O)CCS(=O)(=O)C1c1ccc(Cl)cc1 (stereo not given)	107%	–	–
C/C(=C\c1csc(C)n1)[C@@H]1C[C@@H]2O[C@]2(C)CCC[C@H](C)[C@H](O)[C@@H](C)C(=O)C(C)(C)[C@@H](O)CC(=O)O1	–	0.0093 µM (active)	–
Fc1ccc(C(OCCN2CCN(CCCc3ccccc3)CC2)c2ccc(F)cc2)cc1	–	10.5 µM (active)	–
CC[C@@H](C(N)=O)N1CCCC1=O	115%	–	–
C[C@@H]1C[C@@H]([C@H](O)CC2CC(=O)NC(=O)C2)C(=O)[C@@H](C)C1	–	0.525 µM (active)	–
CC(=O)OC[C@H]1O[C@@H]([S-])[C@H](OC(C)=O)[C@@H](OC(C)=O)[C@@H]1OC(C)=O.CC[PH+](CC)CC.[Au]	–	0.235 µM (active)	–
CN1[C@H]2CC(O)C[C@H]1[C@H]1O[C@H]12 (stereo not given in full)	139%	–	–
C[C@]12CC[C@H]3[C@@H](CCC4=CC(=O)CC[C@@]43C)[C@H]1CC[C@H]2OC(=O)CCC1CCCC1	97.5%	–	–
CN1C(=O)COc2c(C(=O)NC3CN4CCC3CC4)cc(Cl)cc21 (stereo not given)	105%	–	–
CCCCCC[C@H]1C(=O)O[C@H](C)[C@H](NC(=O)c2cccc(NC=O)c2O)C(=O)O[C@@H](C)[C@@H]1OC(=O)CC(C)C	–	1.32 µM (active)	–
CC(C)c1cccc(C(C)C)c1O	121%	–	–

Structure (SMILES)	viability, % of control	Potency	outcome
CCN1CCN(C(=O)Cc2ccc(Nc3ncc(F)c(Nc4ccc(C(=O)Nc5ccccc5Cl)cc4)n3)cc2)CC1	–	1.48 µM (active)	–
Cn1cc(C2=C(c3cn(C4CCN(Cc5ccccn5)CC4)c4ccccc34)C(=O)NC2=O)c2ccccc21	–	4.68 µM (active)	–
CN(C)CCN(C)CCc1ccc(Cl)c(Cl)c1	122%	–	–
CC(=O)O[C@@]12CO[C@@H]1C[C@H](O)[C@@]1(C)C(=O)[C@H](O)C3=C(C)[C@@H](O)C[C@@](O)([C@@H](OC(=O)c4ccccc4)[C@H]21)C3(C)C	–	23.5 µM (active)	–
CC(C)(O)C(=O)Nc1ccc([N+](=O)[O-])c(C(F)(F)F)c1	–	16.6 µM (active)	–
N[C@@H](Cc1ccc(N(CCCl)CCCl)cc1)C(=O)O	–	1.48 µM (active)	–
c1ccc2c(CN3CCNCC3)cccc2c1	108%	–	–
C/C(O)=C(\C#N)C(=O)Nc1cc(Br)ccc1Br	114%	–	–
CCCCCCC(C)(C)c1cc(O)c2c(c1)OC(C)(C)C1CC=C(CO)C[C@H]21 (stereo not given in full)	–	29.5 µM (active)	–
Cc1ccccc1-n1c(Cn2ncc3c(N)ncnc32)nc2cccc(C)c2c1=O	–	8.33 µM (active)	–
Cc1ccccc1-n1c(Cn2cnc3c(N)ncnc32)nc2cccc(C)c2c1=O	–	1.48 µM (active)	–
CO/C1=C/C(C)=C\[C@@H](C)[C@@H](O)[C@@H](C)C/C(C)=C\C=C/[C@H](OC)[C@@H]([C@@H](C)[C@@H](O)[C@H](C)[C@@]2(O)C[C@@H](O)[C@H](C)[C@@H](C(C)C)O2)OC1=O	–	0.0986 µM (active)	–
Cn1c(CCCC(=O)O)nc2cc(N(CCCl)CCCl)ccc21	–	10.5 µM (active)	–
C#C[C@]1(O)C=C[C@H]2[C@@H]3CCC4=CC(=O)CC[C@@H]4[C@H]3CC[C@@]21CC	–	18.6 µM (active)	–
C[C@](O)(COc1ccc(C#N)cc1)C(=O)Nc1ccc(C#N)c(C(F)(F)F)c1	74.6%	–	–
Cc1cccc(C)c1NC(=O)CN1CCCC1=O	131%	–	–
O=S(=O)(CC1CS1)c1ccc(Oc2ccccc2)cc1 (stereo not given)	–	11.8 µM (active)	–
CC(=O)Nc1ccc(OC[C@](C)(O)C(=O)Nc2ccc([N+](=O)[O-])c(C(F)(F)F)c2)cc1	107%	–	–
NC(=O)[C@@H](CC1CC1)[C@@H](CCC(F)(F)F)C(=O)N[C@H]1N=C(c2ccccc2)c2cccc(F)c2NC1=O	108%	–	–
Cc1[nH]nc2ccc(-c3cncc(OC[C@@H](N)Cc4c[nH]c5ccccc45)c3)cc12	–	0.263 µM (active)	–
